Source: the supplement of paper PMC10338343
± gives the standard deviation.

Assays:
[1] = tested on: MILI (PIWIL2) piRISC loaded with L1MC piRNA (26 nt); assay: pre-steady-state target cleavage rate (min^-1); guide: L1MC piRNA 5'p-UAACUAAAUACUAUGCAAGCUGUAGG; higher = faster piRNA-guided slicing of the target; details: auxiliary factor: 500 nM mouse GTSF1;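 also: 1 nM active piRISC with 0.1 nM target library at 33 °C single turnover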
How it was run: (§1)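 Reactions were run for 0–8 or 0–960 min at 33 °C in HEPES–potassium acetate buffer, combining 1 nM active affinity-purified piRISC with one synthetic guide, […] transcribed, DNA-blocked target RNA library and, in some cases, 500 nM GTSF1 partner protein. Sequencing of uncleaved targets followed, with normalisation to depth and to weakly complementary targets. Three trials were pooled, k3 was capped at 0.0001 min^-1, and the pre-steady-state cleavage rate was taken from a burst-and-steady-state fit.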

[2] = tested on: EfPiwi piRISC loaded with L1MC piRNA (26 nt); assay: pre-steady-state target cleavage rate (min^-1); auxiliary factor: 500 nM Ephydatia muelleri Gtsf1; guide: L1MC piRNA 5'p-UAACUAAAUACUAUGCAAGCUGUAGG; MIWI and MILI are mouse PIWI proteins and EfPiwi is from a freshwater sponge; tags in brackets are library labels; higher = faster piRNA-guided slicing of the target
How it was run: as §1

| Sequence | pre-steady-state target cleavage rate [1] | pre-steady-state target cleavage rate [2] |
| --- | --- | --- |
| UCCUGGAACAGCAAGCAUAGUAUUUAGAAA | 0.162 ± 0.025 | 0.00309 ± 0.002 |
| UCCUGGUACAGCUUGCAUAGUAUUCAGUUA | 0.058 ± 0.017 | 0.00472 ± 0.0022 |
| UCCUGGAUCAGCUUGCAUUGUAUUUAGAUA | 0.103 ± 0.019 | 0.00276 ± 0.0021 |
| UCCUGGAUGUCCUUGCAUAGUAUUUAGUCUA | 0.0325 ± 0.01 | 0.00301 ± 0.0024 |
| UCCUCCUACAGCUUGCAUAGUAUUUUCAAA | 0.232 ± 0.044 | 0.00383 ± 0.0027 |
| UCCUGCUACAGCUUGCAUAGAAAUUAGUUA | 0.059 ± 0.015 | 0.0026 ± 0.0021 |
| UCCUGGAUGACGAUGCAUAGUAUUUAGUUA | 0.0949 ± 0.013 | 0.00546 ± 0.0027 |
| UCCUGGAACAGCUUGCAUAGUAUUUUCAAA | 0.0774 ± 0.018 | 0.00233 ± 0.0023 |
| UCCUGCUUGUGCUUGCAUAGUAUUUAGUAA | 0.0582 ± 0.015 | 0.00475 ± 0.0026 |
| UCCUGGAUCACCUUGCAUAGUAUUUAGUAA | 0.247 ± 0.038 | 0.00344 ± 0.0031 |
| UCCUGGAACUGCUUGCAUAGUAUUUAGAUA | 0.123 ± 0.023 | 0.00297 ± 0.002 |
